# TGFb SMAD3 inh – blocks TGF-b signaling; 410,000 tested, 1.2% active; HepG2 CAGA-GFP TGF-b/SMAD3 reporter, GFP fluorescence, 18 h; TGF-beta stimulated, 500 pg/mL final; Potency, µM (top dose mostly 46.1 µM), for the others: at the top dose activity, negative = inhibition, hits mostly inhibitors; also: % is scaled to controls: 0 for no effect and ±100 for the full control effect; nearly all actives have a fitted effect of over 65% in size
#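 HEPG2 CAGA-GFP reporter cells (1000/well, DMEM with 1% FBS) received compounds, then recombinant TGF-beta at 500 pg/mL final for 18 hours at 37 degrees C. Per-cell GFP summed per well was normalised to unstimulated and stimulated DMSO controls before curve fitting.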
# HT1080NT lethal – kills 2HG-producing HT-1080-NT fibrosarcoma cells | HT-1080-NT fibrosarcoma viability, CellTiter-Glo ATP luminescence, 48 h | Potency, µM (top dose mostly 46.1 µM), for inactives: top-dose activity, negative = less viability, actives largely listed as cytotoxic | 360,000 tested, 1.6% active | AID 686970;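 also: NT is the 2HG producing partner of a matched IDH1 knockdown line; 0% = DMSO-treated cells and -100% = media-only wells without cells; nearly all actives have a fitted effect of over 55% in size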
#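 Luminescent CellTiter-Glo readout after 48 hours of compound exposure at 37 degrees C defined viability of HT-1080-NT cells. Activity was normalized to DMSO wells and cell-free media wells; concentration-response curves were fitted and assigned curve classes.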
# HT1080 IDH1KD tx – toxicity to HT-1080 IDH1 knockdown cells (counter line) | Potency, µM (titrated, usually from 46.1 µM), for the others: top-dose activity, negative = toxicity, hits mostly cytotoxic | 360,000 tested, 2% active | HT-1080 IDH1 knockdown viability, ATP luminescence, 48 h;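 also: 0% = DMSO wells and -100% = cell-free medium wells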
#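 After a 2 h attachment period, IDH1KD HT-1080 cells took pin-transferred compound for 48 h at 37 °C; ATP-based luminescence after 10 min room-temperature reagent incubation reported viability.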
# HepG2 viability – kills HepG2 cells in TGF-b inhibitor counter-screen; HepG2 CAGA-GFP viability, ATP luminescence, 18 h; Potency, µM (highest dose often 46.1 µM), for inactives: at the highest dose activity change, negative = cytotoxicity, most hits filed as cytotoxic; 410,000 tested, 0.76% active; AID 588856
#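 CellTiter-Glo luminescence gave cytotoxicity after 18 hours at 37 degrees C. The cells were HepG2 CAGA-GFP in 1% FBS DMEM, stimulated with 500 pg/mL TGF-beta after compound addition. %Activity was normalised to no-cell wells (complete cell-killing) and DMSO (no toxicity), and curves were fitted and classified.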
# KB-3-1 cytotox – kills parental KB-3-1 adenocarcinoma cells; AID 1347075; KB-3-1 viability, CellTiter-Glo ATP luminescence, 72 h; Potency, µM (top dose mostly 46.1 µM), hits mostly cytotoxic; 400,000 tested, 1.4% active; also: % is scaled to controls: 0 for no effect and ±100 for the full control effect; nearly all actives have a fitted effect of over 60% in size
#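 Screening of KB-3-1 cells (DMEM, 10% FBS, phenol-red free) ran from lowest to highest compound concentration; after 72 h at 37 °C viability was read luminescently and curves fitted.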
# KB-V1 cytotox – KB-V1 MDR subline cytotoxicity; KB-V1 MDR cells viability, CellTiter-Glo, 72 h; Potency, µM (highest dose often 46.1 µM), most hits filed as cytotoxic; 400,000 tested, 3.4% active; AID 1347076; also: % is scaled to controls: 0 for no effect and ±100 for the full control effect; nearly all actives have a fitted effect of over 60% in size
#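 Readout: CellTiter-Glo luminescence, 10 min after addition. Cells: KB-V1 MDR subline, 72 h at 37 degrees C with compound. Analysis: corrected, normalized data fitted to concentration-effect curves.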
# Starred values were filed as active, the others as inactive; i = inactive; ? = inconclusive; / = no result shown; [ ] = remark or other dose. Most compounds without a hit are left out; they make up all but 6.6% or so of the library. Calls follow the shape of the dose curve; as a rule, active = well fitted curve in the direction sought with a large enough effect; inconclusive = small, poorly fitted or top-dose-only effect, or another doubt; inactive = no such curve, though single readings can be large; an effect the other way counts as inactive or inconclusive. Potency is read from the fitted curve at half-maximal effect.
SMILES,TGFb SMAD3 inh,HT1080NT lethal,HT1080 IDH1KD tx,HepG2 viability,KB-3-1 cytotox,KB-V1 cytotox
COc1cc(OC)c(NC(=O)CSc2nccn2C)cc1Cl,25%,/,/,3%,i,?
O=C(NC(c1ccccc1)c1ccsc1)C1CCN(CCOc2ccc(Cl)cc2Cl)CC1 (centres undefined),?,18µM*,16µM*,-95%,i,i
Cc1cc(C)n2nc(SCc3nnc(SCc4ccccc4C)s3)nc2n1,-19%,-3%,?,-19%,i,21µM*
CCOc1ccc(OCCCCOc2ccccc2C(C)=O)cc1,-1%,8%,2%,-18%,i,i
O=c1c2ccccc2nc(/C=C/c2ccc3c(c2)OCO3)n1CCCO,?,?,6.5µM*,-4%,?,i
O=C(CSc1nnc(CNc2ccc(F)cc2)o1)N1c2ccccc2Sc2ccccc21,-10%,-20%,?,3%,?,3.3µM*
CCCCN1C(=O)C(O)(CC(=O)c2ccc(CC)cc2)c2cc(Br)ccc21 (centres undefined),?,/,/,-108%,/,/
Cc1ccc(S(=O)(=O)N2CCC(C(=O)N/N=C/c3ccccc3[N+](=O)[O-])CC2)cc1,0%,1%,-11%,-18%,i,13µM*
Cc1ccccc1-n1c(-c2ccc(Cl)cc2)cnc1SCC(=O)NC1CCS(=O)(=O)C1 (centres undefined),1%,-6%,2%,0%,i,18µM*
CCOC(=O)C1=C(C)N=C2SC=C(C)N2C1c1ccc(OC)cc1 (centres undefined),-25%,16µM*,21µM*,-3%,?,?
CSc1nc(C2CC2)cc(-c2cccs2)c1C#N,5.6µM*,32µM*,?,-34%,?,?
COc1ccc(CNC(=O)CSc2nnc(C)c3c(C)n(-c4ccccc4)nc23)c(OC)c1,-14%,/,/,-51%,i,i
O=C(NCCc1ccc(Cl)cc1)c1ccc(CS(=O)(=O)Cc2ccc(Cl)cc2)o1,-14%,/,/,-25%,/,/
CC(C)(c1ccccc1)c1ccc(OCCCN2CCNCC2)cc1,0%,-5%,21µM*,22µM*,?,i
CCOC(=O)N1CCC(NC(=O)c2cc(S(=O)(=O)N3CCC4(CC3)OCCO4)ccc2F)CC1,-2%,-5%,2%,0%,i,23µM*
CCSc1ncc(Cl)c(C(=O)N2CCN(c3ccc(OC)cc3)CC2)n1,-23%,/,/,-26%,i,i
CCOc1ccc2nc(SCC(=O)NC3CCCCC3)[nH]c2c1,1%,-4%,-17%,6%,i,16µM*
O=C1c2ccccc2C(=O)c2c(NCCCN(CCO)CCO)cccc21,?,21µM*,?,-31%,?,?
Cc1ccc(N(Cc2ccc(C(=O)NCCSc3ccccn3)cc2)S(C)(=O)=O)cc1C,-18%,1%,-6%,-24%,i,21µM*
O=C(Nc1ccccc1C(=O)OCc1cc(=O)n2c3c(sc2n1)CCCC3)c1cccc(Cl)c1,20%,/,/,4%,/,/
CCCC12CN3CC(CCC)(CN(C1)C3c1ccc(OCc3ccccc3)cc1)C2=O (centres undefined),?,/,/,7%,i,i
Cn1c(-c2ccccc2)cnc1SCC(=O)N1CCCc2ccccc21,10%,15%,5%,10%,i,5.8µM*
O=C1C2CC=CCC2C(=O)N1Cc1ccccc1 (centres undefined),1%,-4%,2%[9.24 µM],-18%,i,i
Cc1nn(-c2ccc3nnc(C)n3n2)c(C)c1CCC(=O)Nc1ccc(OC(F)(F)F)cc1,-2%,/,/,-16%,/,/
Clc1ccc(-c2csc3ncnc(Sc4nnnn4-c4ccccc4)c23)cc1,6.3µM*,/,/,6.3µM*,?,i
SMILES,TGFb SMAD3 inh,HT1080NT lethal,HT1080 IDH1KD tx,HepG2 viability,KB-3-1 cytotox,KB-V1 cytotox
CCOC(=O)C1=C(c2ccccc2)NC(SCC(=O)Nc2cccc(C)c2)=C(C#N)C1c1ccco1 (centres undefined),-19%,?,?,-33%,i,15µM*
CNc1nc(Cl)nc(Nc2ccccc2)n1,18%,3%,2%,3%,?,5.8µM*
CCN1CCN(C(=O)c2ccc3c(c2)N(Cc2cc(C)ccc2C)C(=O)c2ccccc2S3(=O)=O)CC1,/,/,/,-33%,/,/
O=C(CN1CCN(c2ccccn2)CC1)N1c2ccccc2Sc2ccc(C(F)(F)F)cc21,-13%,-4%,?,-25%,?,?
O=C(/C=C/c1cccnc1)c1cccc(O)c1,?,21µM*,?,-50%,?,?
CCC(c1nc2ccccc2[nH]1)n1c(=O)c(-c2ccccc2)nc2ccccc21 (centres undefined),/,?,0%,/,i,i
Cc1nn(-c2ccccc2)c2sc(C(=O)NNC(=O)COc3ccccc3)cc12,-1%,?,?,-31%,i,i
CCOc1c(Cl)cc(CNCC(O)c2ccccc2)cc1OC (centres undefined),-15%,-19%,-13%,-29%,?,i
CCC(C)(C)n1nnnc1C(c1cc2ccc(OC)cc2[nH]c1=O)N1CCc2ccccc2C1 (centres undefined),?,-6%,?,-42%,?,i
COc1cccc(NC(=O)c2oc3ccccc3c2NC(=O)c2ccc(OC(C)C)cc2)c1,2%,/,/,-2%,i,i
Cc1c(C(=O)OCC(=O)NCCN2C(=O)CSC2=O)oc2c1ccc1ccccc12,?,2%,-2%,-13%,i,23µM*
Cc1csc(NC(=O)CCn2c(=O)sc3ccccc32)n1,0%,4%,2%,3%,i,23µM*
COc1ccc(C2=Nc3ccccc3N(CC(=O)Nc3cccc(C(C)=O)c3)C(=O)C2)cc1,?,/,/,-22%,i,i
CC(CCCN(C)C)C(Cc1ccccc1)c1ccccc1 (centres undefined),-11%,?,16µM*,-49%,i,i
O/N=C/c1ccc(OCc2ccccc2)c(Cl)c1,0%,1%,-21%,0%,?,?
Cc1noc(C)c1COc1ccccc1C(=O)NNC(=O)c1ccccc1F,-25%,2%,15%,2%,i,?
O=C(Cn1c(-c2cccs2)cc2cc(Cl)ccc21)NCc1ccccc1,-21%,/,/,-10%,i,i
Cc1cc(C)c(S(=O)(=O)/N=C2/C=C(Sc3ncn[nH]3)C(=O)c3ccccc32)cc1C,0.89µM*,2.9µM*,4.6µM*,1.8µM*,?,?
Cc1ccc(NC(=O)CSc2nc3nccnc3c(=O)n2CCc2c[nH]c3ccccc23)cc1,-18%,/,/,-7%,/,/
Cc1ccc(NS(=O)(=O)c2ccc(-c3cc(C)no3)cc2)c(C)c1,13µM*,/,/,-46%,/,/
